# Inconclusive results are not listed. The source made the active and inactive calls. Calls come from the whole dose curve; as a rule, active = well fitted cell-killing curve with a large enough effect; inconclusive = small, poorly fitted or top-dose-only effect, or effect the other way; inactive = flat fitted curve, though single readings scatter.
# Tested on: SKOV3
# Assay: Primary qHTS to identify gynecologic anti-cancer compounds using libraries of approved drugs and bioactive compounds (AID 1345084); note: nearly all actives have a fitted effect of over 55% in size
# Conditions: Gynecologic cancer cell panel viability, ATPlite luminescence, 48 h; series mostly up to 57.5 µM; activity change, negative = cytotoxicity: at the top concentration
# Method in brief: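 Cell viability after 48 h drug treatment, ATPlite luminescence readout; five doses.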
# % is set by controls: 0 for no effect and ±100 for the full control effect.
row,SMILES,"activity change, negative = cytotoxicity"
1,C[C@@H]1O[C@@H](O[C@H]2[C@H](O[C@H]3CC[C@@]4(C)C(CC[C@]5(C)C4C=C[C@]46OC[C@@]7(CCC(C)(C)C[C@H]74)[C@@H](O)C[C@]65C)[C@]3(C)CO)O[C@H](CO)[C@@H](O)[C@@H]2O[C@@H]2O[C@H](CO)[C@@H](O[C@@H]3O[C@@H](C)[C@H](O)[C@@H](O)[C@H]3O)[C@H](O)[C@H]2O)[C@H](O)[C@H](O)[C@H]1O (stereo partly drawn),-29.1% [at 11.6 µM] (inactive)
2,Cc1ccccc1NC(=O)Nc1ccc(CC(=O)N(C)[C@@H](CC(C)C)C(=O)NCC[C@H](NC(=O)[C@@H]2CCCN2S(=O)(=O)c2cc(Cl)cc(Cl)c2)C(=O)O)cc1,-6.8% [at 25.3 µM] (inactive)
3,CCc1c(-c2ccccc2)c(-c2ccccc2)nn1-c1ccccc1-c1cccc(OCC(=O)O)c1,-7.51% (inactive)
4,COc1ccc(C(O)C(C)OC2OC(CO)C(O)C(O)C2O)cc1 (stereo not drawn),4.25% [at 38.5 µM] (inactive)
5,CC(C)=C/C=C\[C@H](C)[C@H]1CC[C@]2(C)C[C@@H]3C(C)=CC(=O)C3/C(CO)=C\C[C@@H]12 (stereo partly drawn),-13.6% [at 38.5 µM] (inactive)
6,CC1CCC2(C(=O)O)CCC3(C)C(=CCC4C5(C)CCC(O)C(C)(CO)C5CCC43C)C2C1(C)O (stereo not drawn),-15.6% [at 25.3 µM] (inactive)
7,CC(=O)O[C@@H]1c2c3c(cc(O)c2C(=O)O[C@@H]1C)O[C@@]1(C)[C@@H](O)C[C@H]2C(C)(C)C(=O)C=C[C@]2(C)[C@@H]1C3,-0.194% [at 25.3 µM] (inactive)
8,C[C@@H]1O[C@@H](O[C@H]2[C@H](O)[C@@H](O)[C@H](OC[C@H]3O[C@@H](OC(=O)[C@]45CCC(C)(C)C[C@H]4C4=CCC6[C@@]7(C)CC[C@H](O[C@@H]8OC[C@H](O)[C@H](O[C@@H]9O[C@H](CO)[C@@H](O)[C@H](O)[C@H]9O)[C@H]8O)[C@@](C)(CO)C7CC[C@@]6(C)[C@]4(C)CC5)[C@H](O)[C@@H](O)[C@@H]3O)O[C@@H]2CO)[C@H](O)[C@H](O)[C@H]1O (stereo partly drawn),11.5% [at 6.55 µM] (inactive)

# From PubChem BioAssay (NCATS)
